{
  "source": "PubChem BioAssay (Tox21)",
  "note": "Records with an inconclusive call do not appear. A call without a number means that no potency is given here. Activity calls are given as the source filed them. Unless noted, the call rests on the fitted dose curve; in most records, active means well fitted cell-killing curve with a large enough effect in the repeat runs; inconclusive means weak or mixed curves, or effect the other way; inactive means flat fitted curve, though single readings scatter.",
  "data": [
    {"molecular_target": "Estrogen receptor beta (Homo sapiens) (UniProt Q92731)", "sequence (Q92731 whole entry, looked up)": "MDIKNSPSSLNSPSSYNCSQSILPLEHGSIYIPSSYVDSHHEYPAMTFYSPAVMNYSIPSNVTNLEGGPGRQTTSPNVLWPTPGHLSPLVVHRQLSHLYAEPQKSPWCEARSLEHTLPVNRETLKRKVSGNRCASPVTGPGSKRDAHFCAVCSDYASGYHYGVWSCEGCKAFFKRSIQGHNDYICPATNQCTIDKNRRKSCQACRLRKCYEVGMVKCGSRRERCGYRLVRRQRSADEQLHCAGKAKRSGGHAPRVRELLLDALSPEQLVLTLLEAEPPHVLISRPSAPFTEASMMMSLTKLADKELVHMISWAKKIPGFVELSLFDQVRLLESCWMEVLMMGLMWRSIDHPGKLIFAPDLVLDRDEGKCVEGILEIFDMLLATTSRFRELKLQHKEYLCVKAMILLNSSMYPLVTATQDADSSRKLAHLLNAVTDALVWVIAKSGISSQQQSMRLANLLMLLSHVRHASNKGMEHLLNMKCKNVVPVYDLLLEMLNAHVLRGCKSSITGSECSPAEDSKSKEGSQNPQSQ", "assay": "qHTS assay to identify small molecule agonists of the estrogen receptor beta (ER-beta) signaling pathway (AID 1259377; active means well fitted activation curve with a large enough effect in the signal ratio in the repeat runs, not every such curve was filed as active; the % refers to the signal ratio)", "details": "ER-beta-UAS-bla HEK293T, beta-lactamase FRET ratio, 16 h; series mostly up to 92.4 µM", "summary_of_the_method": "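HEK293T ER-beta-UAS-bla; 2% charcoal-stripped FBS; cells pre-incubated 6 hr, compound 16 hr, 37C/5% CO2; LiveBLAzer B/G FRET substrate 2 h RT; fluorescence intensity read.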", "values": [
      {"molecule": "Cc1ccc(O)c(-n2nc3ccccc3n2)c1", "outcome": "inactive"},
      {"molecule": "CN(C)C=O", "outcome": "inactive"},
      {"molecule": "Cc1cnc(NC(=O)C2=C(O)c3ccccc3S(=O)(=O)N2C)s1", "outcome": "inactive"},
      {"molecule": "Cc1c(N(C)C)c(=O)n(-c2ccccc2)n1C", "outcome": "inactive"},
      {"molecule": "CC(=O)OC/C=C(C)/C=C/C=C(C)/C=C/C1=C(C)CCCC1(C)C", "outcome": "inactive"},
      {"molecule": "C[C@]12C=CC(=O)C=C1CC[C@@H]1[C@@H]2C(=O)C[C@@]2(C)[C@H]1CC[C@]2(O)C(=O)CO", "outcome": "inactive"},
      {"molecule": "CCCCOC(=O)CCCCCCCCC(=O)OCCCC", "outcome": "inactive"},
      {"molecule": "CC(C)Cc1ccc(C(C)C(=O)O)cc1", "note": "(stereo not given)", "outcome": "inactive"},
      {"molecule": "COc1ccccc1NC(=O)CC(C)=O", "outcome": "inactive"},
      {"molecule": "CCCCCCCCCCCCCCCCCC(=O)OCC(O)CO", "note": "(stereo not given)", "outcome": "inactive"},
      {"molecule": "CCN1CCCC1=O", "outcome": "inactive"},
      {"molecule": "C=C(C)OC(C)=O", "outcome": "inactive"},
      {"molecule": "C=CCOC(=O)CC(C)C", "outcome": "inactive"},
      {"molecule": "CC(C)(C)NCC(O)c1ccc(O)c(CO)c1", "note": "(stereo not given)", "outcome": "inactive"},
      {"molecule": "C=CC(=O)NC(C)(C)CS(=O)(=O)O", "outcome": "inactive"},
      {"molecule": "COc1ccccc1O", "outcome": "inactive"},
      {"molecule": "NC(=O)N1c2ccccc2C=Cc2ccccc21", "outcome": "inactive"},
      {"molecule": "COC(=O)C1CCC(C(=O)OC)CC1", "note": "(stereo not given)", "outcome": "inactive"},
      {"molecule": "CN/C(=C\\[N+](=O)[O-])NCCSCc1ccc(CN(C)C)o1", "outcome": "inactive"},
      {"molecule": "C[C@]12C[C@H](O)[C@H]3[C@@H](CCC4=CC(=O)CC[C@@]43C)[C@@H]1CC[C@@H]2C(=O)CO", "outcome": "inactive"},
      {"molecule": "OCCCc1ccccc1", "outcome": "inactive"},
      {"molecule": "COC1=CC(=O)C[C@@H](C)[C@]12Oc1c(Cl)c(OC)cc(OC)c1C2=O", "outcome": "inactive"}
    ]},
    {"molecular_target": "Estrogen receptor beta (Homo sapiens) (UniProt Q92731)", "assay": "qHTS assay to identify small molecule antagonists of the estrogen receptor beta (ER-beta) signaling pathway (AID 1259378; active means well fitted inhibition curve with a large enough effect in the signal ratio in the repeat runs, not every such curve was filed as active; the % refers to the signal ratio; further: potency means the concentration at half of the fitted maximal effect)", "details": "ER-beta-UAS-bla HEK293T, beta-lactamase FRET ratio, 16 h; series mostly up to 92.4 µM", "summary_of_the_method": "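Antagonist mode: compounds added to beta-lactamase reporter HEK293T ER-beta-UAS cells stimulated with E2 (1nM final), 16 hr at 37C. LiveBLAzer B/G FRET substrate, 2 hours room temperature, fluorescence read-out.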", "values": [
      {"molecule": "COC(=O)c1ccc(C=O)cc1", "Potency": "inactive"},
      {"molecule": "Cc1ccc(O)c(-n2nc3ccccc3n2)c1", "Potency": "inactive"},
      {"molecule": "CN(C)C=O", "Potency": "inactive"},
      {"molecule": "Cc1cnc(NC(=O)C2=C(O)c3ccccc3S(=O)(=O)N2C)s1", "Potency": "inactive"},
      {"molecule": "Cc1c(N(C)C)c(=O)n(-c2ccccc2)n1C", "Potency": "inactive"},
      {"molecule": "CC(=O)OC/C=C(C)/C=C/C=C(C)/C=C/C1=C(C)CCCC1(C)C", "Potency": "54.5 µM (active)"},
      {"molecule": "C[C@]12C=CC(=O)C=C1CC[C@@H]1[C@@H]2C(=O)C[C@@]2(C)[C@H]1CC[C@]2(O)C(=O)CO", "Potency": "inactive"},
      {"molecule": "CCCCOC(=O)CCCCCCCCC(=O)OCCCC", "Potency": "inactive"},
      {"molecule": "CC(C)Cc1ccc(C(C)C(=O)O)cc1", "note": "(stereo not given)", "Potency": "inactive"},
      {"molecule": "COc1ccccc1NC(=O)CC(C)=O", "Potency": "inactive"},
      {"molecule": "CCCCCCCCCCCCCCCCCC(=O)OCC(O)CO", "note": "(stereo not given)", "Potency": "inactive"},
      {"molecule": "CCN1CCCC1=O", "Potency": "inactive"},
      {"molecule": "C=C(C)OC(C)=O", "Potency": "inactive"},
      {"molecule": "C=CCOC(=O)CC(C)C", "Potency": "inactive"},
      {"molecule": "CC(C)(C)NCC(O)c1ccc(O)c(CO)c1", "note": "(stereo not given)", "Potency": "inactive"},
      {"molecule": "C=CC(=O)NC(C)(C)CS(=O)(=O)O", "Potency": "inactive"},
      {"molecule": "COc1ccccc1O", "Potency": "inactive"},
      {"molecule": "NC(=O)N1c2ccccc2C=Cc2ccccc21", "Potency": "inactive"},
      {"molecule": "COC(=O)C1CCC(C(=O)OC)CC1", "note": "(stereo not given)", "Potency": "inactive"},
      {"molecule": "CN/C(=C\\[N+](=O)[O-])NCCSCc1ccc(CN(C)C)o1", "Potency": "inactive"},
      {"molecule": "C[C@]12C[C@H](O)[C@H]3[C@@H](CCC4=CC(=O)CC[C@@]43C)[C@@H]1CC[C@@H]2C(=O)CO", "Potency": "inactive"},
      {"molecule": "OCCCc1ccccc1", "Potency": "inactive"},
      {"molecule": "COC1=CC(=O)C[C@@H](C)[C@]12Oc1c(Cl)c(OC)cc(OC)c1C2=O", "Potency": "inactive"}
    ]},
    {"system": "not listed separately", "assay": "qHTS assay to identify small molecule agonists of the androgen receptor (AR) signaling pathway in the presence of an antagonist - cell viability counter screen (AID 1259379);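 further: MDA-kb2 human breast cancer cells carrying an MMTV luciferase reporter; nearly all actives have a fitted effect of over 25% in size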", "details": "MDA-kb2 viability, CellTiter-Fluor, 16 h; series mostly up to 92.4 µM", "summary_of_the_method": "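Fluorescence from CellTiter-Fluor, added after 15 hr and read 1 hr later, gave cell viability. Cells were MDA-kb2 exposed to compounds (15 concentrations) in the presence of 3.0uM nilutamide at 37C, 0% CO2.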", "values": [
      {"molecule": "COC(=O)c1ccc(C=O)cc1", "Potency": "inactive"},
      {"molecule": "Cc1ccc(O)c(-n2nc3ccccc3n2)c1", "Potency": "inactive"},
      {"molecule": "CN(C)C=O", "Potency": "inactive"},
      {"molecule": "Cc1cccc2ccccc12", "Potency": "inactive"},
      {"molecule": "Cc1cnc(NC(=O)C2=C(O)c3ccccc3S(=O)(=O)N2C)s1", "Potency": "inactive"},
      {"molecule": "Cc1c(N(C)C)c(=O)n(-c2ccccc2)n1C", "Potency": "inactive"},
      {"molecule": "CC(=O)OC/C=C(C)/C=C/C=C(C)/C=C/C1=C(C)CCCC1(C)C", "Potency": "inactive"},
      {"molecule": "C/C=C/c1ccc(O)c(OC)c1", "Potency": "inactive"},
      {"molecule": "C[C@]12C=CC(=O)C=C1CC[C@@H]1[C@@H]2C(=O)C[C@@]2(C)[C@H]1CC[C@]2(O)C(=O)CO", "Potency": "inactive"},
      {"molecule": "CCCCOC(=O)CCCCCCCCC(=O)OCCCC", "Potency": "inactive"},
      {"molecule": "CC(C)Cc1ccc(C(C)C(=O)O)cc1", "note": "(stereo not given)", "Potency": "inactive"},
      {"molecule": "COc1ccccc1NC(=O)CC(C)=O", "Potency": "inactive"},
      {"molecule": "CCCCCCCCCCCCCCCCCC(=O)OCC(O)CO", "note": "(stereo not given)", "Potency": "inactive"},
      {"molecule": "OC[C@@H](O)[C@@H](O)[C@H](O)[C@H](O)CO", "Potency": "inactive"},
      {"molecule": "CCN1CCCC1=O", "Potency": "inactive"},
      {"molecule": "C=C(C)OC(C)=O", "Potency": "inactive"},
      {"molecule": "CC(=O)/C=C/C1=C(C)CCCC1(C)C", "Potency": "inactive"},
      {"molecule": "C=CCOC(=O)CC(C)C", "Potency": "inactive"},
      {"molecule": "C#C[C@]1(O)CC[C@H]2[C@@H]3CCC4=CC(=O)CC[C@@H]4[C@H]3CC[C@@]21CC", "Potency": "inactive"},
      {"molecule": "CC(C)(C)NCC(O)c1ccc(O)c(CO)c1", "note": "(stereo not given)", "Potency": "inactive"},
      {"molecule": "CC(=O)CCC(C)C", "Potency": "inactive"},
      {"molecule": "C=CC(=O)NC(C)(C)CS(=O)(=O)O", "Potency": "inactive"},
      {"molecule": "CCCCCCCCOc1ccc(C(=O)c2ccccc2)c(O)c1", "Potency": "inactive"},
      {"molecule": "COc1ccccc1O", "Potency": "inactive"},
      {"molecule": "NC(=O)N1c2ccccc2C=Cc2ccccc21", "Potency": "inactive"},
      {"molecule": "COC(=O)C1CCC(C(=O)OC)CC1", "note": "(stereo not given)", "Potency": "inactive"},
      {"molecule": "CN/C(=C\\[N+](=O)[O-])NCCSCc1ccc(CN(C)C)o1", "Potency": "inactive"},
      {"molecule": "C[C@]12C[C@H](O)[C@H]3[C@@H](CCC4=CC(=O)CC[C@@]43C)[C@@H]1CC[C@@H]2C(=O)CO", "Potency": "inactive"},
      {"molecule": "OCCCc1ccccc1", "Potency": "inactive"},
      {"molecule": "COC1=CC(=O)C[C@@H](C)[C@]12Oc1c(Cl)c(OC)cc(OC)c1C2=O", "Potency": "inactive"}
    ]}
  ]
}
